Measurements published in PubChem BioAssay (NCI).
Where “and” joins values, the source holds several entries; their conditions need not be identical. Identical values can stand only once. This is part of a sample that, as a whole, favours compounds with a hit. Of some 79,000 tested, about 15% had one in any assay. A structure can be active in one record and inactive in another. Calls of active or inactive are those of the source. Rule as the data show it: active = growth inhibition above about 70%; inactive = the rest.

Tests used:
[1] = NCI Yeast Anticancer Drug Screen. Data for the rad50 strain (AID 155);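 also: 0% = growth of vehicle-only cultures of the same strain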; conditions: S. cerevisiae rad50 strain growth inhibition, stronger effect = higher value
Summary of the method: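 Growth of the mutant yeast was measured after compound exposure and referenced to vehicle-treated cultures.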

[2] = NCI Yeast Anticancer Drug Screen. Data for the mec2-1 strain (AID 157); conditions: S. cerevisiae mec2-1 strain, stronger effect = higher value
Summary of the method: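 mec2-1 yeast strain, carrying an alteration in DNA damage repair or cell cycle control, was exposed to compounds; growth inhibition was measured relative to vehicle-treated controls.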

[3] = NCI Yeast Anticancer Drug Screen. Data for the sgs1 mgt1 strain (AID 161);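 also: 0% = growth of cultures given vehicle only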; conditions: S. cerevisiae sgs1 mgt1 strain, stronger effect = higher value
Summary of the method: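 Yeast cells carrying a defined DNA-repair defect were exposed to test compounds. Growth inhibition was measured relative to vehicle-treated controls.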

[4] = NCI Yeast Anticancer Drug Screen. Data for the cln2 rad14 strain (AID 165);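 also: 0% = growth equal to vehicle treated cultures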; conditions: S. cerevisiae cln2 rad14 strain, stronger effect = higher value
Summary of the method: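 Yeast carrying cln2 and rad14 alterations (cell cycle control and DNA damage repair) were exposed to compounds. Growth inhibition was measured against vehicle-treated controls.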

[5] = NCI Yeast Anticancer Drug Screen. Data for the bub3 strain (AID 167); conditions: S. cerevisiae bub3 mutant strain, stronger effect = higher value
Summary of the method: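 Whole-cell yeast assay. The mutant strain was incubated with compounds, and growth inhibition was determined by comparison with vehicle-treated cells.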

[6] = NCI Yeast Anticancer Drug Screen. Data for the mlh1 rad18 strain (AID 175); conditions: S. cerevisiae mlh1 rad18 strain growth inhibition, stronger effect = higher value
Summary of the method: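 Growth inhibition of the yeast strain was measured after compound exposure and expressed relative to vehicle-treated controls. The strain carries defined defects in DNA damage repair.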

[7] = at 5.0 µM (retest, dose inferred, filed as 0.5)
[8] = at 50.0 µM (retest, dose inferred, filed as 5.0)

Compound	growth inhibition [1, 7]	growth inhibition [1, 8]	growth inhibition ([1]; at 50.0 µM)	growth inhibition [2, 7]	growth inhibition [2, 8]	growth inhibition ([2]; at 50.0 µM)	growth inhibition [3, 7]	growth inhibition [3, 8]	growth inhibition ([3]; at 50.0 µM)	growth inhibition [4, 7]	growth inhibition [4, 8]	growth inhibition ([4]; at 50.0 µM)	growth inhibition [5, 7]	growth inhibition [5, 8]	growth inhibition ([5]; at 50.0 µM)	growth inhibition [6, 7]	growth inhibition [6, 8]	growth inhibition ([6]; at 50.0 µM)
O=C(O)C#CC(=O)O	22% (inactive)	76% (active)	76.2% (active) and 1.25% (inactive)	20% (inactive)	20% (inactive)	85.7% (active) and -6.9% (inactive)	28% (inactive)	63% (inactive)	76.2% (active) and 12.3% (inactive)	31% (inactive)	30% (inactive)	17.6% (inactive) and 1.65% (inactive)	26% (inactive)	38% (inactive)	60% (inactive) and -7.7% (inactive)	35% (inactive)	60% (inactive)	75.5% (active) and 15.1% (inactive)
Cn1c2nc3ccccc3c-2cc2ccccc21	44% (inactive)	85% (active)	84% (active) and 85.2% (active)	27% (inactive)	75% (active)	77.8% (active) and 71.2% (active)	38% (inactive)	83% (active)	70% (inactive) and 68.5% (inactive)	41% (inactive)	74% (active)	60.5% (inactive) and 59.4% (inactive)	30% (inactive)	83% (active)	70.8% (active) and 68.2% (inactive)	48% (inactive)	83% (active)	76.7% (active) and 72.6% (active)
CC(C)C1=CC23CCC4C(C)(C(=O)O)CCCC4(C)C2CC1C1C(=O)OC(=O)C13 (configuration not stated)	93% (active)	99% (active)	99.3% (active) and 99.5% (active)	96% (active)	100% (active)	99.5% (active) and 99.7% (active)	87% (active)	100% (active)	99.6% (active) and 49.5% (inactive)	85% (active)	99% (active)	99% (active) and 98.5% (active)	90% (active)	99% (active)	99% (active) and 99.5% (active)	90% (active)	99% (active)	99.4% (active) and 99.5% (active)
CN1CCN(CN2C(=O)C3C4C=CC(C3C2=O)C2C3C(=O)N(CN5CCN(C)CC5)C(=O)C3C42)CC1 (configuration not stated)	-3% (inactive)	-12% (inactive)	-28.4% (inactive) and -8.45% (inactive) and -17.1% (inactive)	1% (inactive)	30% (inactive)	-28.4% (inactive) and 11.8% (inactive) and -15.2% (inactive)	-1% (inactive)	0% (inactive)	-18.7% (inactive) and 18.9% (inactive) and -32.5% (inactive)	-10% (inactive)	-9% (inactive)	-7.45% (inactive) and 32.5% (inactive) and -40.9% (inactive)	11% (inactive)	2% (inactive)	-13.5% (inactive) and -11.5% (inactive) and -76% (inactive)	-1% (inactive)	18% (inactive)	-4.4% (inactive) and -31.1% (inactive) and -65% (inactive)
